Assay results published in PubChem BioAssay.
“And” between values parts separate entries of the source, which are not always exact repeats. Equal values may be shown once. The source made the active and inactive calls. Unless noted, how the calls were made is not given here.

Experiments:
[1] = compounds altering circadian rhythm period length – cell-based, LOPAC library, luminescence reporter (AID 2774); conditions: circadian reporter cells, at 7 µM, actives lie on both sides;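 further: values are relative to mean of DMSO wells on each plate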
[2] = system: Hepatitis C virus NS3 helicase; experiment: blockers of NS3h binding to ssDNA – biochemical, fluorescence polarization, LOPAC1280 library, primary screen (AID 687035; in the data active means inhibition above about 37%); conditions: Purified HCV NS3 helicase, Cy5-dT15 ssDNA binding fluorescence polarization; stronger effect = higher value; concentration not given here
[3] = compounds altering Cy5-DNA-NS3h complex signal – biochemical, LOPAC1280, artefact control for HCV NS3 helicase inhibitor project (AID 687037); conditions: Cy5-DNA-NS3h complex fluorescence interference counterscreen
[4] = system: Aerobactin synthetase IucA (Klebsiella pneumoniae); experiment: inhibition of K. pneumoniae IucA enzyme – biochemical, Tocris library, absorbance (AID 1345561); conditions: purified IucA enzyme assay, absorbance (OD) read-out; stronger effect = lower value;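 tested at 8 µM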;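 further: 100% = enzyme without compound and 0% = no enzyme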
[5] = system: Aerobactin synthetase IucA (Klebsiella pneumoniae, hypervirulent); experiment: biochemical IucA inhibition screen of LOPAC library by absorbance (AID 1346212); conditions: IucA enzyme assay, absorbance (OD) readout; stronger effect = lower value;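 tested at 8 µM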;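 further: 100% = no compound wells and 0% = no enzyme wells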
[6] = viability loss with induced miR-34 in A549 – imaging, A549 dox-inducible miR-34, nuclei and caspase counts, primary screen (AID 1347080;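 active means compounds whose cell count with miR-34 switched on is under 0.7 times the count with it off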); conditions: A549 miR-34 inducible, Hoechst nuclei count, 48 h
[7] = blockers of cellular phospholipid synthesis – cell-based, LOPAC library, screen 4, primary screen (AID 1347384); conditions: animal cells, phospholipid biosynthesis inhibition screen; at 10 µM
[8] = galactose survival enhancers in mitochondrial complex I cybrids – cell-based, galactose medium, ATP luminescence, primary screen (AID 1645843;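 active means z-score of at least 1.8 in each of two replicates, scored against plate mean and spread of sample wells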;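 further: positive z means more ATP and so rescue of galactose-driven cybrid death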); conditions: complex I mutant cybrid cells, 72 h, stronger effect = higher value
[9] = chitosan synthesis blockers in C. neoformans – flow cytometry, Cibacron Brilliant Red staining (AID 1347148); conditions: Cryptococcus neoformans chitosan, stronger effect = lower value; at 10 µM unless noted;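 further: compound exposure lasted three days at 37 degrees C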
[10] = P. berghei load reduction in hepatocytes – cell-based, HepG2, luciferase luminescence, HepG2 viability, primary screen (AID 624349; in the data active means parasite load remaining mostly below about 12%, no sharp cut-off; inactive means mostly above about 10%;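 further: 100% = mean of DMSO negative control wells on the same plate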); conditions: P. berghei liver stage in HepG2, luciferase luminescence, concentration not given here; parasite load remaining: stronger effect = lower value; viability: measured here: HepG2 viability without parasites
[11] = EMT-state selective cytotoxicity in co-culture – imaging, PC-3E GFP, TEM4-18 mCherry, primary screen (AID 1345086;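 active means compounds killing one labelled cell type while sparing the other, by normalised counts and ratio limits, not self-fluorescent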;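 further: cells exposed to compound for 72 h before imaging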;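 on red/green cell ratio (normalised): normalised mesenchymal count divided by normalised epithelial count so high means epithelial killing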); conditions: PC-3E GFP / TEM4-18 mCherry co-culture, imaging cell counts, at 1 µM
[12] = target: NAD(+) hydrolase SARM1 (Homo sapiens) (UniProt Q6SZW1); experiment: blocking NAD cleavage by SARM1 SAM-TIR – cell lysate, NAD-Glo luminescence (AID 1508614;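 active means compound whose remaining NAD level is above about 45 nM, limit read from the data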); conditions: SAM-TIR HEK293T lysate NADase, at 1 µM, stronger effect = higher value
[13] = measured here: relative caspase fold change +Dox/-Dox
[14] = measured here: total cells with miR-34 induction, stronger effect = lower value
[15] = measured here: total cells without miR-34 induction

Sequence of NAD(+) hydrolase SARM1 (Homo sapiens) (Q6SZW1 whole entry, looked up): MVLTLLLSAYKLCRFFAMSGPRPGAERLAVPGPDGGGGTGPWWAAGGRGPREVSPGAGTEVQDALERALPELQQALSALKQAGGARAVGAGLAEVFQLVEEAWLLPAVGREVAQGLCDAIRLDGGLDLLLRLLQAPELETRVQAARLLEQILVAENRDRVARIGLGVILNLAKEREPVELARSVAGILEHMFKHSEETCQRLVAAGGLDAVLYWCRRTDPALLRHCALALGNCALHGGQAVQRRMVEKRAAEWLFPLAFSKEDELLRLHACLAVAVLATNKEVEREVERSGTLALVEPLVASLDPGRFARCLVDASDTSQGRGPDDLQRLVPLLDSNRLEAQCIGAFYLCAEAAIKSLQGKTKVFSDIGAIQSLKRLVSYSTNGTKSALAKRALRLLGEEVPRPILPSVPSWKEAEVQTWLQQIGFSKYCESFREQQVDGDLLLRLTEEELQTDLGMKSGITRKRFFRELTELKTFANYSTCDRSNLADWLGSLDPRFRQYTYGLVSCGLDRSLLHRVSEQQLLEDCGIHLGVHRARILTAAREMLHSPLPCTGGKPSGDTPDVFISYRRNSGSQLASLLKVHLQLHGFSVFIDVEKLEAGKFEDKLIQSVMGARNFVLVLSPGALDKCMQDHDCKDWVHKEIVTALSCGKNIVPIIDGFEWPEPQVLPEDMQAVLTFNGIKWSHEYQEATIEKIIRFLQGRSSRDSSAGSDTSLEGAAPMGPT

Row | SMILES | period change [1] | inhibition [2] | fluorescence ratio (interference) [3] | remaining activity [4] | remaining activity [5] | fold change ([6]; stronger effect = lower value) | fold change [6, 13] | cell count [6, 14] | cell count [6, 15] | outcome [7] | z-score [8] | fold fluorescence [9] | parasite load remaining [10] | viability [10] [%] | red/green cell ratio (normalised) ([11]; actives lie on both sides) | normalised cell number ([11]; measured here: epithelial PC-3E GFP cell survival) | normalised cell number ([11]; measured here: mesenchymal TEM4-18 mCherry cell survival) | remaining NAD [12]
1 | NCCc1c[nH]c2ccc(C(N)=O)cc12 | -0.055 h (inactive) | -3% (inactive) | 1 (inactive) | 111% (inactive) | 90% (inactive) | 0.977 (inactive) and 0.883 (inactive) | 1.26 and 0.923 | 10000 and 7810 | 10300 and 8850 | inactive | 0.31 (inactive) and 0.705 (inactive) |  |  |  |  |  |  | 
2 | c1ccc2c(c1)[I+]c1ccccc1-2 | -1.22 h (inactive) | -5% (inactive) | 1 (inactive) | 106% (inactive) | 103% (inactive) | 1.1 (inactive) and 0.717 (inactive) and 0.928 (inactive) | 1.26 and 1.66 and 0.513 | 1170 and 692 and 1240 | 1070 and 966 and 1340 | active | -1.03 (inactive) and -1.25 (inactive) | 9.07 [at 179.1 µM] (inactive) |  |  |  |  |  | 
3 | O=C(O)CCCO |  |  |  |  |  | 0.926 (inactive) | 0.797 | 11100 | 11900 |  |  |  | 64.2% (inactive) | 92.7 | 1 (inactive) | 0.91 | 0.91 | 10 nM (inactive)
4 | CC(C)(C)c1o[nH]c(=O)c1CC(N)C(=O)O (centres undefined) | -0.635 h (inactive) | -1% (inactive) | 1 (inactive) | 108% (inactive) | 110% (inactive) | 1 (inactive) and 0.891 (inactive) | 1.8 and 0.776 | 10700 and 8780 | 10700 and 9850 | inactive | -0.285 (inactive) and -0.155 (inactive) |  |  |  |  |  |  | 
